The values that follow come from PubChem BioAssay AID1117361 (Southern Research Institute, 2015).

Among all 3,600 compounds or so, about 900 (25%) were called active. No rule for the calls is given here. These entries were drawn from the full list. Results with a measured potency or affinity are listed apart.

The target in the assay is Protein Tat (Human immunodeficiency virus type 1 group M subtype B (isolate HXB2)) (UniProt P04608). The assay is described as follows: HIV-1 Tat–TAR interaction blockers – biochemical, fluorescence polarization, FAM-labeled TAR RNA, counter-screen for Vif-APOBEC3G degradation inhibitor project, dose response (AID 1117361). Conditions: Tat-TAR RNA binding; series mostly up to 100 µM.
As for `COc1ccc2cc(C3(C)NC(=O)N(CC(=O)Nc4c(C)n(C)n(-c5ccccc5)c4=O)C3=O)ccc2c1` (stereo not given), the molecule was classed as inactive.
The entry for `O=S(=O)(/C=C/c1ccccc1)N1CCN(c2ccc(F)cc2)CC1` is “inactive”.
The entry for `CC(=O)Nc1cccc(C(=O)NC(C)c2ccc(S(N)(=O)=O)cc2)c1` (stereo not given) is “inactive”; for `CCCN(CCC)CCCNc1ccc2nnc(-c3ccc(F)cc3)n2n1` it is “inactive”; for `CCOC(=O)C1CCN(C(=O)c2ccc(OC)cc2OC)CC1` it is “inactive”.
The entry for `CCOC(=O)C1CCN(C(=O)C2CCN(S(=O)(=O)c3cc(Cl)ccc3Cl)CC2)CC1` is “inactive”; for `CCC1SC2=NC(C)=C(C(=O)OC)C(c3ccc(C(=O)OC)cc3)N2C1=O` (stereo not given) it is “inactive”.
As to `CCOC(=O)c1ccc(N2C(=O)c3n[nH]c(C)c3C2c2ccc(OC)cc2OC)cc1` (stereo not given), the call was inactive.
The entry for `CC1=NN(C(=O)c2csc(C)c2)C(O)(C(F)(F)F)C1` (stereo not given) is “inactive”; for `CCCC(=O)Nc1cccc(-c2nc3ccccc3o2)c1` it is “inactive”.
On to `Brc1ccccc1Cn1c(-c2cncs2)nc2ccccc21`, for which the molecule was called inactive.
Consider `O=C(CNS(=O)(=O)c1ccc2ccccc2c1)Nc1ccc(F)c(F)c1F`, for which the result was inactive.
Take `COc1cccc(CN2CCNC(=O)C2CC(=O)NCCn2nc(C)cc2C)c1OC` (stereo not given): the result was inactive.
On to `CC(C)(C)CN1CCNC(=O)C1CC(=O)NCCc1ccccc1C(F)(F)F` (stereo not given), for which the call was inactive.
The entry for `O=C(CSc1ccccc1)N1CCN(c2ccccc2)CC1` is “inactive”.
Consider `Cc1nc2nc(C)c(CCC(=O)N3CCN(c4ccccc4)CC3)c(C)n2n1`, for which the result was inactive.
In the case of `COc1cccc(/C=N/n2c(-c3cc(C)[nH]n3)n[nH]c2=S)c1`, the outcome was inactive.
Turning to `C(=N\Nc1nncn1/N=C/c1ccco1)/c1ccco1`, the molecule was called inactive.
Take `Cc1nc2scc(-c3ccccc3)c2c(=O)n1/N=C/c1ccco1`: the molecule was called inactive.
For the molecule `Cn1ccnc1SCC(=O)c1ccc(Br)cc1`, the molecule was classed as inactive.
Turning to `CCO[C@H]1OC(C(=O)NCc2ccccc2)=C[C@@H](c2coc3ccccc3c2=O)[C@@H]1CCCO`, the molecule was classed as inactive.
Take `C/C(N)=C(/C#N)C(=O)COC(=O)CCSc1ccccc1`: the call was inactive.
The entry for `CCN(CC)Cc1cc(Nc2c3ccccc3nc3c4ccccc4n(C)c23)cc(CN(CC)CC)c1O` is “inactive”.
As for `Clc1ccc(-n2ncc3c(NCc4ccccn4)ncnc32)cc1`, the molecule was called inactive.
On to `COc1ccccc1C(C#N)N1N=C(C)CC1(C)C` (stereo not given), for which the molecule was classed as inactive.
Regarding `CSc1nc2ccc3nc(NC(=O)c4ccccc4)sc3c2s1`, the call was inactive.
Regarding `CCOc1ccc(C(=O)NC(=S)Nc2ccc(N3CCC(C)CC3)cc2)cc1[N+](=O)[O-]`, the outcome was inactive.
The entry for `CCCCN(C(=O)c1ccccc1OCc1ccc(F)cc1)c1c(N)n(CC(C)C)c(=O)[nH]c1=O` is “inactive”; for `CC(C)c1ccc(SCc2noc(C(=O)NCC3CCCO3)c2C(=O)O)cc1` (stereo not given) it is “inactive”.
The entry for `CCN1C(=O)/C(=C/N2CC(C)CC(C)C2)SC1=S` (stereo not given) is “inactive”; for `Cc1ccccc1N1C(=O)C2ON(c3ccccc3)C(c3cccnc3)C2C1=O` (stereo not given) it is “inactive”.
As for `CC1=CCC(/C=N\Nc2nnc3c(n2)[nH]c2ccccc23)CC1` (stereo not given), the molecule was called inactive.
The entry for `CCOC(=O)c1nc2sc(C)c(C)c2c(=O)[nH]1` is “inactive”.
With `CCN1C(=O)c2ccccc2S(=O)c2ccc(C(=O)N3CCCC3)cc21` (stereo not given), the outcome was inactive.
The entry for `Cc1cccc(N2CCN(CC(=O)NCC3CCCCC3)CC2)c1C` is “inactive”; for `Nc1nc(-c2ccc(F)cc2)cc(C(F)(F)F)n1` it is “inactive”; for `O=C(CN1C(=O)c2ccccc2C1=O)OC(C(=O)c1ccc(Cl)cc1)c1ccccc1` (stereo not given) it is “inactive”.
For the molecule `COc1ccc(NC(=O)c2ccccc2NC(=O)CSc2ccc(Cl)cc2)cc1`, the call was inactive.
For the molecule `Cc1cc(NC(=O)c2ccccc2F)n(-c2nc3ccccc3[nH]2)n1`, the outcome was inactive.
The entry for `CC(C)(C)NC(=O)NC(=O)COc1ccccc1C#N` is “inactive”; for `CC1CN(C(=O)N[C@@H](Cc2ccccc2)C(=O)O)CC(C)O1` (stereo not given in full) it is “inactive”.
The entry for `Cc1ccc(CC(NC(=O)c2ccccc2)C(=O)NC(C)C(=O)O)cc1` (stereo not given) is “inactive”.
The entry for `O=C(CSc1nc2ccccc2c(=O)n1NC(=O)Cc1ccccc1)NCc1ccccc1` is “inactive”; for `C=C(Br)Cn1c(CC)nc2ccccc21` it is “inactive”.
For the molecule `CCOC(=O)Cc1csc(N/N=C\c2cccc(Br)c2)n1`, the molecule was called inactive.
The entry for `COC(=O)Cc1cc(=O)n2[nH]c(C)cc2n1` is “inactive”.
The entry for `CC(=O)N1CCc2cc(S(=O)(=O)NCCC(=O)Nc3cc(C)cc(C)c3)ccc21` is “inactive”; for `Oc1ccccc1-c1cc(C(F)(F)C(F)F)[nH]n1` it is “inactive”; for `OC(CN1CCN(c2ccccc2)CC1)c1ccc2c(c1)CCN2` (stereo not given) it is “inactive”.
With `CCc1ccc(-c2nc(SCC(=O)c3c(N)n(C4CC4)c(=O)[nH]c3=O)n[nH]2)cc1`, the call was inactive.
The entry for `COc1ccc(CC(=O)OCC(=O)NCc2ccco2)cc1OC` is “inactive”; for `O=C(COC(=O)Cc1ccc(Cl)cc1)NCc1ccco1` it is “inactive”.
Take `COc1cc(C(=O)Nc2ccc(N3CCCS3(=O)=O)cc2)c([N+](=O)[O-])cc1OC`: the result was inactive.
The entry for `Cc1cc(O)c(-c2n[nH]c3c2C(c2cccc(O)c2)N(Cc2cccnc2)C3=O)cc1Cl` (stereo not given) is “inactive”; for `N#Cc1c(NC(=O)CSc2nnnn2C2CCCCC2)sc2c1CCCC2` it is “inactive”.
The entry for `CCCn1c2ccccc2c2nnc(SC(CC)C(=O)Nc3sc4c(c3C#N)CCCC4)nc21` (stereo not given) is “inactive”; for `CCCC(C)NC(=O)CSCc1ccc(OC)cc1` (stereo not given) it is “inactive”.
The entry for `CCNc1nc(NCC)nc(OCCNS(=O)(=O)c2cc(C)ccc2C)n1` is “inactive”.
With `COc1ccccc1C=NC(CO)C(O)c1ccc([N+](=O)[O-])cc1` (stereo not given), the outcome was inactive.
As to `Cc1c(NC(=O)NCCN2C(=O)C3C4C=CC(C4)C3C2=O)c(=O)n(-c2ccccc2)n1C` (stereo not given), the result was inactive.
As to `O=C(NCN1C(=O)C2C3C=CC(C3)C2C1=O)OC1CCCCC1` (stereo not given), the outcome was inactive.
`C=CCc1c(C)nc2c(C(=O)O)cnn2c1C`: the result was inactive.
As for `Cc1ccccc1-c1nc(CN2CCC(C(=O)N3CCN(c4ccccn4)CC3)CC2)c(C)o1`, the molecule was classed as inactive.
For the molecule `COc1ccc(-c2cc(-c3ccccc3)c(C#N)c(S(C)=O)n2)cc1` (stereo not given), the molecule was called inactive.
The entry for `Cc1cccc(C)c1NC(=O)c1ccc(-n2cnnn2)cc1` is “inactive”.
As to `COc1ccc(C2=NOC(C(=O)NCc3cccs3)C2)cc1OC` (stereo not given), the call was inactive.
`Cc1cccc(N2C(=O)CN=C2Nc2nc(C)cc(C)n2)c1`: the result was inactive.
For the molecule `COc1ccc(/C=N/OCC(=O)Nc2cc(C)on2)cc1OC`, the call was inactive.
For the molecule `COC(=O)C1CCN(c2ccc([N+](=O)[O-])cc2)CC1`, the molecule was called inactive.
As for `O=C(Nc1ccc(N2CCCCC2)cc1)c1cc([N+](=O)[O-])cc([N+](=O)[O-])c1`, the molecule was called inactive.
